Test results published in PubChem BioAssay (NCI).
The panel holds about 83,000 compounds, 20% with a hit somewhere; the sample as a whole holds those more often.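 Percent growth is the endpoint: 0 to 100 indicates growth inhibition (40 means 60% inhibition), 0 means no net growth, and negative values indicate cell death.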 A number with no mark means an inactive call. Activity calls are given as the source filed them. How the source made its calls: active means growth percent below 10; inactive means the rest.

How the values were obtained:
Assay in all cases: NCI-60 one-dose screen, 48 h (100 = growth as untreated, 0 = no growth, -100 = all killed)
Conditions in all cases: 10 µM unless noted
HCT-15 colon = system: HCT-15 colon
HT29 colon = system: HT29 colon
SNB-75 CNS = system: SNB-75 CNS
SNB-19 CNS = system: SNB-19 CNS
U251 CNS = system: U251 CNS
PC-3 prostate = system: PC-3 prostate
SK-MEL-5 melanoma = system: SK-MEL-5 melanoma
UACC-62 melanoma = system: UACC-62 melanoma
LOX IMVI melanoma = system: LOX IMVI melanoma
SK-MEL-28 melanoma = system: SK-MEL-28 melanoma
SK-MEL-2 melanoma = system: SK-MEL-2 melanoma
EKVX NSCLC = system: EKVX NSCLC
SN12C renal = system: SN12C renal
UO-31 renal = system: UO-31 renal
TK-10 renal = system: TK-10 renal
ACHN renal = system: ACHN renal
CAKI-1 renal = system: CAKI-1 renal
A498 renal = system: A498 renal
CCRF-CEM leukemia = system: CCRF-CEM leukemia
MOLT-4 leukemia = system: MOLT-4 leukemia

Row | SMILES | growth (HCT-15 colon) | growth (HT29 colon) | growth (SNB-75 CNS) | growth (SNB-19 CNS) | growth (U251 CNS) | growth (PC-3 prostate) | growth (SK-MEL-5 melanoma) | growth (UACC-62 melanoma) | growth (LOX IMVI melanoma) | growth (SK-MEL-28 melanoma) | growth (SK-MEL-2 melanoma) | growth (EKVX NSCLC) | growth (SN12C renal) | growth (UO-31 renal) | growth (TK-10 renal) | growth (ACHN renal) | growth (CAKI-1 renal) | growth (A498 renal) | growth (CCRF-CEM leukemia) | growth (MOLT-4 leukemia)
1 | COc1cc(C2C(C(=O)OCc3ccccc3)=C(C)Nc3nc4ccccc4n32)cc(OC)c1OC (stereo not given) | 24.8% | 37.3% | -38.3% (active) | 20.4% | 27% | 51.7% | 17.3% | 2.04% (active) | 12.2% | 33.9% | 47.5% | 36.8% | 37.1% | 1.37% (active) | 34.6% | -4.94% (active) | 6.89% (active) | -22.7% (active) | 41.7% | 33.2%
2 | COc1ccc(/C=C/c2nc3ccccc3c(=O)n2CC(=O)Nc2ccccc2)cc1 | 79.9% | 83.3% | -35% (active) | 29.1% | 16.3% | 84.7% | 71.6% | 78.6% | 26.9% | 79.1% | 81.2% | 63.1% | 8.23% (active) | -33% (active) | -9.9% (active) | -60% (active) | 35.1% | -43% (active) | 88.3% | 86.7%
3 | O=c1[nH]c2ccccc2cc1CSc1ccccc1Nc1nccc(-c2ccc3c(c2)OCO3)n1 | 95.1% | 94.4% | 9.83% (active) | 63.1% | 51.3% | 79.2% | 87.2% | 68.5% | 76.5% | 83% | 96.7% | 86.6% | 57% | 77.6% | 107% | 51.6% | 16% | 126% | 101% | 93.6%
4 | COc1cc(/C=C/C(=O)c2cnn(-c3cc(=O)[nH]c4ccccc34)c2C)cc(OC)c1OC | 12.2% | 9.84% (active) | 71.9% | 26.6% | 9.13% (active) | 43.3% | -24.9% (active) | 29.9% | 13.5% | 36.5% | 52% | 4.03% (active) | -1.59% (active) | 25.6% | 27.7% | 20.3% | 19.1% | 96.1% | -18.6% (active) | -12.8% (active)
5 | CN(CCSSCCN1CCOCC1)C(=O)Oc1cc2c(c3ccccc13)[C@H](CCl)CN2C(=O)c1cc2cc(OCCCN3CCC3)ccc2[nH]1 | -49.3% (active) | -40.5% (active) | -46% (active) | -100% (active) | -60.3% (active) | -21.9% (active) | -89.6% (active) | -72.7% (active) | -73% (active) | -58% (active) | -84.3% (active) | -61.3% (active) | -9.12% (active) | -16.7% (active) | -10.3% (active) | -66.8% (active) | -48.1% (active) | -14.5% (active) | -41.3% (active) | -39.8% (active)
6 | COc1ccc(-c2nc3ccc(-c4nnc(SCc5ccccc5)o4)cc3[nH]2)cc1 | -17.4% (active) | 9.58% (active) | -82.8% (active) | 2.92% (active) | -77.1% (active) | 20.1% | -21.7% (active) | -72.3% (active) | -96.6% (active) | -36.3% (active) | 11% | -0.06% (active) | -66.3% (active) | -44.2% (active) | -35.3% (active) | -85.2% (active) | -77.1% (active) | -36.2% (active) | 13.9% | 11.5%
7 | N#Cc1ccc(C(=O)NNC(=O)CSc2nc3sc4c(c3c(=O)n2-c2ccc(Cl)cc2)CCCC4)cc1 | 51.2% | 56% | 86.7% | 51.5% | 15.9% | 67% | 38.5% | 4.59% (active) | 39.7% | 27.8% | 94.2% | 54.3% | 41.7% | 42.7% | 115% | 71.2% | 53.1% | 89.2% | 48.9% | 46.3%
8 | O=C(CSc1nnc(-c2ccc(-c3nc4ccc(Cl)cc4[nH]3)cc2)o1)Nc1ccc(Cl)cc1 | 8.62% (active) | 23.1% | 2.16% (active) | -8.15% (active) | -74.1% (active) | -24.1% (active) | 8.87% (active) | -44.8% (active) | -92.5% (active) | -73.6% (active) | 14.7% | 48.4% | -11.6% (active) | 30.9% | 73.7% | -69.3% (active) | -40.3% (active) | 127% | 4.89% (active) | 5.53% (active)
9 | Cc1ccc(C2CC(c3ccc(NC(=O)Nc4ccccc4)cc3)=NN2c2ccc(S(N)(=O)=O)cc2)cc1 (stereo not given) | -68% (active) | -62% (active) | -68.1% (active) | -99.8% (active) | -96.1% (active) | -59% (active) | -96.6% (active) | -96.2% (active) | -100% (active) | -99.7% (active) | -81.7% (active) | -95.1% (active) | -91.6% (active) | -100% (active) | -81.4% (active) | -100% (active) | -98.2% (active) | -93% (active) | -17.7% (active) | -27.8% (active)
10 | CC(C)(C)C(=O)C1CC(C#N)=C2C=Cc3c(ccc4ccccc34)N21 (stereo not given) | 88.3% | 90.4% | -5.13% (active) | 60.1% | 75.2% | 80% | 91.1% | 91.1% | 95.5% | 106% | 92.4% | 79.7% | 92.4% | 90.5% | 92.6% | 85.2% | 86.7% | 144% | 91.4% | 81.6%
11 | Fc1cccc(CNc2nc(SCCN3CCOCC3)nc3c2cnn3CC(Cl)c2ccc(Br)cc2)c1 (stereo not given) | -64.7% (active) | -49.9% (active) | 42.3% | 42.2% | 25.2% | 25.8% | 3.78% (active) | 28.2% | 5.6% (active) | 46.8% | 13.5% | 41.1% | 36.5% | -3.52% (active) | 46.7% | 17.3% | 26.7% | 57.2% | 6.67% (active) | -23.8% (active)
12 | Cc1ccc2nc(SCc3ccccc3F)n(-c3ccccc3)c(=O)c2c1 | 83.3% | 78.7% | 156% | 96.8% | 99.4% | 77.9% | 93.9% | 74.3% | 84.9% | 100% | 102% | 59.9% | 90.6% | 83.7% | 90.2% | 92.9% | 83.3% | 137% | 73% | 73.3%
13 | COc1cc(CNC(=O)C[C@H](C)CCC=C(C)C)ccc1OCc1cn(-c2cccc(C(F)(F)F)c2)nn1 | 56.8% | 96.6% | 65.2% | 97.2% | 51% | 82.5% | 78.8% | 72.1% | 80.7% | 91.6% | 111% | 92.1% | 27.1% | 75.7% | 102% | 77.6% | 73.6% | 91% | 97.1% | 84.8%
14 | Cc1ccc(C(=O)Nc2cc(-n3ccnc3C)cc(C(F)(F)F)c2)cc1C#Cc1cnc2cccnn12 | 5.01% (active) | -16.8% (active) | -28.1% (active) | 30.3% | 22.1% | 8.32% (active) | -67.6% (active) | -40% (active) | -80.2% (active) | -32.4% (active) | -64.1% (active) | 3.81% (active) | -8.57% (active) | 0.162% (active) | 11.6% | -6.55% (active) | -41.4% (active) | -18.4% (active) | 5.01% (active) | 4.23% (active)
